These molecules were tested against Glucocorticoid receptor (Homo sapiens) (UniProt P04150) (assay: GR-EFC Redistribution (AID 451)). Conditions: CHO-K1 GR-EFC translocation, beta-gal luminescence, 2 h; calls by dose curve.
Text: NIH Molecular Libraries Screening Centers Network [MLSCN]
NIH Chemical Genomics Center [NCGC]
The glucocorticoid receptor (GR) is a cytoplasmic receptor that belongs to the nuclear receptor family of ligand-dependent transcription factors. Upon glucocorticoid binding to its receptor, the glucocorticoid-GR complex translocates into the nucleus, where it binds as a dimer to specific DNA sequences (glucocorticoid response elements), enhancing or suppressing transcription of a wide variety of glucocorticoid-responsive genes. In addition to their important roles in normal physiology and metabolism, glucocorticoids are administered exogenously as treatments for a wide variety of allergic, autoimmune, and neoplastic conditions. Identification of compounds that modulate aspects of GR signalling would be useful in dissecting glucocorticoid response pathways as well as developing GR modulators with more targeted clinical effects.
Traditionally, GR modulators have been identified using receptor binding or direct transactivation assays. However, assays for glucocorticoid-dependent nuclear translocation can also be used to screen for compounds affecting GR signaling.
Immunocytochemical staining has been used to assay for GR translocation, but is not suitable for high throughout screening due to the multiple reagent addition and wash steps required. Recently, a novel cell-based GR assay in Enzyme Fragment Complementation (EFC) format was developed by DiscoveRx (Fremont, CA). The assay uses EFC of b-galactosidase (b-gal) as an indicator of GR-translocation in engineered CHO-K1 biosensor cells. The enzyme acceptor (EA) fragment of b-gal resides in the nucleus , as designed through the use of a proprietary set of sequence additions and modifications. The small peptide enzyme donor (ED) fragment of b-gal is fused directly to the C-terminus of GR, and is localized in the cytoplasm is the absence of receptor signaling. Upon binding to a GR ligand, the complex translocates to the nucleus, where intact enzyme activity is restored by complementation and b-gal activity is detected. We optimized this GR-EFC assay in homogenous 1536-well plate assay format for high throughput screening.
NCGC Assay Protocol Summary:
CHO-K1 cells stably expressing NLS-enzyme acceptor fragment (EA) of b-gal and GR-enzyme donor (ED) fragment of b-gal were maintained in F12 medium (Invitrogen, Carlsbad, CA) at 37 Celsius degrees under a humidified atmosphere containing 5% CO2 and 95% air. The medium contained 10% FBS, 2 mM L-glutamine, 50 U/ml penicillin 50 ug/ml streptomycin, and 250 ug/ml hygromycin and 500 ug/ml G418 (Invitrogen).
GR-translocation was measured beta-gal enzyme activity using the PathHunter Detection Kit containing cell membrane permeablizing reagent and beta-gal substrate (DiscoveRx, Fremont, CA). All compounds were screened as titrations from 0.6 nM to 46 uM final concentration. The assay was performed in 1536-well format as follows:
5 uL cell suspension (1,000 cells)/well
Incubation at 37 Celsius degrees for two hours
1.25 uL 1X detection buffer from the kit supplied by DiscoveRx
Incubation at room temperature for one hour
Read plate in luminescence mode in ViewLux plate reader (PerkinElmer)
Keywords: NIH Roadmap, MLSCN, MLI, MLSMR, GR-EFC, GREFC, qHTS, NCGC
Potency means the concentration at half of the fitted maximal effect.

Sequence of Glucocorticoid receptor (Homo sapiens) (P04150 whole entry, looked up): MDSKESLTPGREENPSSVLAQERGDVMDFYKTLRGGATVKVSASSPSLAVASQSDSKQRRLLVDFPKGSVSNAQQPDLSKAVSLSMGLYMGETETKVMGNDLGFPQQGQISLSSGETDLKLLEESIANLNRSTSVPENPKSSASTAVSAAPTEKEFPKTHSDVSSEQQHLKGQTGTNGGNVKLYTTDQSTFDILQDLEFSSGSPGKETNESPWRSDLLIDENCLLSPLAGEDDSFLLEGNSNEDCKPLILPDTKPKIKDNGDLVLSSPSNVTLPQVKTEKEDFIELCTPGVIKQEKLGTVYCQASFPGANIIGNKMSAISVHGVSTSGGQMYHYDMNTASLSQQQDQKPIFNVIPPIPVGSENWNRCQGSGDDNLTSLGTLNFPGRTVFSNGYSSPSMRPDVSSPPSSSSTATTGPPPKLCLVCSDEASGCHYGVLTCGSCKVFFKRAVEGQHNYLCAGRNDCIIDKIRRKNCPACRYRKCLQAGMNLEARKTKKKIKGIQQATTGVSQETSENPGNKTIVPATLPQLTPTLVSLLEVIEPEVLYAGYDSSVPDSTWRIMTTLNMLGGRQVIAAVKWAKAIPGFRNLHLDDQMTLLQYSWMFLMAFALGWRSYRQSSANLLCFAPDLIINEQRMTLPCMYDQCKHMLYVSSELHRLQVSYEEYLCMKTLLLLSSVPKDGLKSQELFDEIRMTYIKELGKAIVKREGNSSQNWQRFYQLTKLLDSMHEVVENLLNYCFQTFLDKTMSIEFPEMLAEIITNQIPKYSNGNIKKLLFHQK

Potency, inactive:
O=C1c2ccccc2C(=O)N1CCCSc1ccccc1 > 9.22 µM
Cc1ccc(C)c(C(=N)c2ccccc2Cc2ccccc2)c1 > 9.22 µM
NC(N)=NC(N)=Nc1c(F)c(F)c(F)c(F)c1F > 9.22 µM
Cc1cc(=O)[nH]c(/N=C(\N)Nc2ccc(Cl)cc2)n1 > 9.22 µM
O=C(O)/C(=C\c1ccccc1)c1ccccc1 > 9.22 µM
C[C@H]1CCCC2(CC[N+](C)(CCC[N+](C)(C)C)CC2)C1 (stereo not given in full) > 9.22 µM
O=C(O)CSc1ccc([N+](=O)[O-])cc1[N+](=O)[O-] > 9.22 µM
Cc1c2cc[n+](CCN3CCCCC3)cc2c(C)c2c1[nH]c1ccc(O)cc12 > 9.22 µM
Nc1c2c(nc3ccccc13)CCC[C@H]2O > 46 µM
O=C(O)C(Cl)(c1ccccc1)c1ccccc1 > 9.22 µM
C[C@H](CC(=O)O)C(C(=O)O)C(=O)O > 9.22 µM
Cc1ccc(S(=O)(=O)Oc2cc(S(=O)(=O)O)cc3cc(S(=O)(=O)O)cc(N)c23)cc1 > 9.22 µM
OCCCNCc1ccncc1 > 9.22 µM
S=c1nc(-c2nc(=S)[nH]c3c2CCCCCCCCCC3)c2c([nH]1)CCCCCCCCCC2 > 9.22 µM
Nc1nc(SCc2ccccc2Cl)cc(C(=O)O)n1 > 9.22 µM
O=C(Nc1nn[nH]n1)c1nc(-c2ccccc2)cc(=O)[nH]1 > 9.22 µM
Cc1cc(C)c2c(SCc3ccc(Cl)cc3Cl)nc(N)nc2n1 > 9.22 µM
C[C@@H](C(=O)O)/C(=C/c1ccc2c(c1)OCO2)C(=O)O > 9.22 µM
COCCn1c(=O)c(CCc2ccccc2)nc2cnc(Oc3cccc(Cl)c3)nc21 > 46 µM
Nc1ccc(N(S(=O)(=O)c2ccccc2)S(=O)(=O)c2ccccc2)c(Cl)c1 > 9.22 µM
COCCn1c(=O)c(-c2cc(F)cc(F)c2)nc2cnc(Oc3ccccc3)nc21 > 46 µM
C[C@@H](CCC(=O)O)C(=O)O > 9.22 µM
C[N+](C)(N)Cc1csc(-c2ccc(Cl)cc2)n1 > 9.22 µM
O=C(O)c1cc(=O)[nH]c(SCc2ccccc2)n1 > 9.22 µM
CN1CCN(c2ccc3nc(-c4ccc5nc(-c6ccc(O)cc6)[nH]c5c4)[nH]c3c2)CC1 > 9.22 µM
COc1cc2nc(N(C)CCCNC(=O)[C@@H]3CCCO3)nc(N)c2cc1OC > 20.6 µM
O=S(=O)(O)CCCc1cccc2ccccc12 > 9.22 µM
O=C1C=C(N2CCN(c3ccccn3)CC2)C(=O)c2c(O)ccc(O)c21 > 9.22 µM
CC[C@H](CN(C)C)C(=O)c1ccco1 > 9.22 µM
C[C@@H](N)/C(N)=N/O > 9.22 µM
COc1ccc(CCCC(=O)O)c(C)c1 > 9.22 µM
CCOC(=O)[C@@H](O)Cc1cnc2ccccc2n1 > 9.22 µM
c1ccc(CCc2cccnc2)nc1 > 9.22 µM
NS(=O)(=O)c1ccc(N=Nc2cc3ccccc3c(C(=O)O)c2O)cc1 > 9.22 µM
O=c1[nH]c(=S)[nH]c2c1CN(CCCN1CCOCC1)CN2 > 9.22 µM
CC1CCN(CC[S-])CC1.O.O.[Cl][Pt] > 9.22 µM
N=C(N)C(N=Nc1ccccc1)C(=N)N (stereo not given) > 9.22 µM
Nc1nc(-c2cc(-c3cccc4ccccc34)nc(N)n2)cc(-c2cccc3ccccc23)n1 > 9.22 µM
CN(C)Cc1cc(C(C)(C)C)cc(CNC2CCCCC2)c1O > 9.22 µM
N#CCCn1c(=O)c(-c2ccccc2)nc2cnc(N3CCNCC3)nc21 > 46 µM
